PubChem BioAssay (NCI)
About 83,000 compounds went through this panel and 20% of them were active in at least one assay; those are over-represented in the sample as a whole.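 48-hour exposure, single concentration, 96-well plates; percent growth endpoint where 0 means no net growth. Active: below 10.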 Active and inactive are the calls of the source.

What was measured:
Assay in all cases: NCI-60 one-dose screen, 48 h (100 = growth as untreated, 0 = no growth, -100 = all killed)
Details in all cases: 10 µM unless noted
NCI-H23 lung = system: NCI-H23 lung
NCI-H226 lung = system: NCI-H226 lung
NCI-H322M lung = system: NCI-H322M lung
HOP-62 NSCLC = system: HOP-62 NSCLC
NCI-H460 lung = system: NCI-H460 lung
HOP-92 NSCLC = system: HOP-92 NSCLC
NCI-H522 lung = system: NCI-H522 lung
A549/ATCC NSCLC = system: A549/ATCC NSCLC
786-0 renal = system: 786-0 renal
COLO 205 colon = system: COLO 205 colon

Measured: growth

O=C1C(Cl)=C(Nc2ccccc2)C(=O)c2ccccc21
inactive: NCI-H226 lung 95.5% | NCI-H322M lung 92.5% | HOP-62 NSCLC 101% | NCI-H460 lung 81.1% | A549/ATCC NSCLC 90.8% | 786-0 renal 31.9% | COLO 205 colon 14%
active: NCI-H23 lung -34.3% | HOP-92 NSCLC -94.4% | NCI-H522 lung -86.2%

Cc1ccc(S(=O)(=O)c2nc(-c3ccccc3)oc2SCC(N)=O)cc1
inactive: NCI-H23 lung 96.8% | NCI-H226 lung 98.1% | NCI-H322M lung 104% | HOP-62 NSCLC 98.3% | NCI-H460 lung 104% | HOP-92 NSCLC 83.2% | NCI-H522 lung 76.3% | A549/ATCC NSCLC 96.7% | 786-0 renal 95% | COLO 205 colon 111%

CCCOC(=O)Nc1nc2ccc(SCC)cc2s1
inactive: NCI-H23 lung 91.9% | NCI-H226 lung 92.9% | NCI-H322M lung 99.3% | HOP-62 NSCLC 81.4% | NCI-H460 lung 79.6% | HOP-92 NSCLC 96.1% | NCI-H522 lung 65.6% | A549/ATCC NSCLC 80.5% | 786-0 renal 93.9% | COLO 205 colon 72.2%

CCOC(=O)CC[C@H](NC(=O)c1ccc(N(C)Cc2cnc3nc(N)nc(N)c3n2)c2ccccc12)C(=O)OCC
inactive: NCI-H23 lung 25.5% | NCI-H226 lung 72.6% | NCI-H322M lung 46.3% | HOP-62 NSCLC 29.4% | NCI-H460 lung 13.8% | HOP-92 NSCLC 51.7% | NCI-H522 lung 22.4% | 786-0 renal 27.5% | COLO 205 colon 36.9%
active: A549/ATCC NSCLC 9.28%

Cc1ccc2c(c1)=C/C(=C\c1cc(-c3ccccc3)[nH]c1O)C(=O)N=2
inactive: NCI-H23 lung 56.7% | NCI-H226 lung 69.5% | NCI-H322M lung 82.2% | HOP-62 NSCLC 52% | NCI-H460 lung 25.6% | HOP-92 NSCLC 58% | NCI-H522 lung 27% | A549/ATCC NSCLC 46.2% | 786-0 renal 41.6% | COLO 205 colon 33.1%

O=C(/C=C/c1ccccc1Cl)c1cccc(OCCCCOc2cccc(C(=O)/C=C/c3ccccc3Cl)c2)c1
inactive: NCI-H23 lung 96.5% | NCI-H226 lung 90.3% | NCI-H322M lung 99.9% | HOP-62 NSCLC 103% | NCI-H460 lung 99.6% | HOP-92 NSCLC 94.4% | NCI-H522 lung 97.1% | A549/ATCC NSCLC 95.3% | 786-0 renal 103% | COLO 205 colon 107%

O=C(Nc1ccc(Nc2ccncc2)cc1)c1ccc(Nc2ccnc3ccc([N+](=O)[O-])cc23)cc1
inactive: NCI-H23 lung 86.9% | NCI-H226 lung 89.8% | NCI-H322M lung 116% | HOP-62 NSCLC 113% | NCI-H460 lung 68.2% | HOP-92 NSCLC 87.7% | NCI-H522 lung 102% | A549/ATCC NSCLC 94.7% | 786-0 renal 99.2% | COLO 205 colon 131%

CC(=O)c1c(Nc2cccc(F)c2)[nH]c2c(Cl)cc(Cl)c(Cl)c2c1=O
active: NCI-H23 lung 3.83% | NCI-H226 lung -4.3% | NCI-H322M lung 9.02% | HOP-62 NSCLC -10.1% | NCI-H460 lung 3.6% | HOP-92 NSCLC -14.2% | NCI-H522 lung -8.41% | A549/ATCC NSCLC 4.98% | COLO 205 colon -63.4%
inactive: 786-0 renal 12.2%

O=C(/C=C/C12c3ccccc3C(c3ccccc31)C1C(=O)NC(=O)C12)c1ccc(Cl)cc1Cl (stereo not given)
active: NCI-H460 lung 8.61% | NCI-H522 lung 9.1% | COLO 205 colon -8.3%
inactive: NCI-H23 lung 32.9% | NCI-H226 lung 78.7% | NCI-H322M lung 41.4% | HOP-62 NSCLC 21% | HOP-92 NSCLC 37.6% | A549/ATCC NSCLC 37.4% | 786-0 renal 19.1%

O=C1Nc2ccc(Cl)cc2/C1=C/c1ccc[nH]1
inactive: NCI-H23 lung 66.3% | NCI-H226 lung 97.4% | NCI-H322M lung 69.4% | HOP-62 NSCLC 95.8% | NCI-H460 lung 82.3% | HOP-92 NSCLC 133% | NCI-H522 lung 71.4% | A549/ATCC NSCLC 90.3% | 786-0 renal 108% | COLO 205 colon 126%

O=c1c2ccccc2n(C[C@H]2CO2)c2ccccc12
active: NCI-H23 lung -58.2% | HOP-62 NSCLC -12.8% | NCI-H460 lung -40.5% | HOP-92 NSCLC -3.5% | NCI-H522 lung -37.5% | A549/ATCC NSCLC -37.2% | 786-0 renal -14.1% | COLO 205 colon 2.46%
inactive: NCI-H226 lung 51.4% | NCI-H322M lung 20%

CN1C(=O)/C(=C/c2ccc(C(=O)Nc3ncc(Cc4cc(Cl)ccc4Cl)s3)cc2)SC1=S
inactive: NCI-H23 lung 67.6% | NCI-H226 lung 68.5% | NCI-H322M lung 76.7% | HOP-62 NSCLC 72.4% | NCI-H460 lung 73.7% | HOP-92 NSCLC 50.2% | NCI-H522 lung 62.5% | A549/ATCC NSCLC 73.3% | 786-0 renal 87.9% | COLO 205 colon 89.2%
